KCNQ2 enhance = potentiators of rat KCNQ2 potassium channel; B-score at 10 µM; CHO-K1 KCNQ2, FluxOR thallium flux fluorescence; hits give high values; AID 2239; hit rate 0.54% among 310,000; O88943;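 active = fluorescence ratio B-score at least 3 SD of library B-scores, with initial fluorescence B-score within 3 of them, cut at about 5.3 in these data; same plate scores as AID 2156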;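 also: B-score of peak minus minimum over baseline fluorescence ratio after K+ and Tl+ stimulus; positive B-score means potentiation of KCNQ2 with more thallium influx and brighter signal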
KCNQ2 block = inhibitors of rat KCNQ2 potassium channel; hit rate 1.1% among 310,000; CHO-K1 KCNQ2, FluxOR thallium flux, 20 min; hits give low values; B-score at 10 µM;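 active = fluorescence ratio B-score at most minus 3 library SDs, with starting brightness B-score within 2 library SDs, cut at about -5.5 in these data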
Kir21 conf inh = confirmation of mouse Kir2.1 potassium channel inhibitors. shares compounds with KCNQ2 enhance. Kir2.1-expressing cells, FluxOR thallium flux fluorescence; hits give low values. Tl flux remaining, % of negative control (hits give low values), % at 10 µM. hit rate 41% among 2,300. AID 2032;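 active = Primary-screen hit whose thallium flux fell at least 3 control SD below untreated wells in both duplicates, with normal baseline fluorescence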
HEK293 Tl flux = counter-screen for Kir2.1 inhibitors: effect in parental HEK293 cells. shares compounds with KCNQ2 enhance. FluxOR thallium flux fluorescence; 0% = unstimulated blank wells. FluxOR signal as % of negative control (100 = no effect), % at 10 µM. hit rate 19% among 2,300. AID 2105;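 active = dye signal at least 3 control SD above or below untreated wells in both duplicates, raw fluorescence within 3, either direction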;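 also: percent is based on the flux ratio of peak minus minimum fluorescence over baseline F0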
CHO-K1 ctr = counter-screen for KCNQ2 potentiators: effect in parental CHO-K1 cells | AID 2282 | FluxOR thallium flux fluorescence; zero = vehicle mean+3SD, 100% = vehicle-minus-blank window | shares compounds with KCNQ2 enhance | activity increase over 3SD of controls, % at 10 µM | hit rate 43% among 1,200;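 active = signal rise of at least 3 SD above the untreated control mean, in both duplicate wells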;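 also: counter screen of KCNQ2 potentiator hits so any rise reflects channel-independent effects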
KCNQ1 pot spec = human KCNQ1 counter-target activity of KCNQ2 potentiators. hit rate 28% among 1,200. CHO KCNQ1 stable, FluxOR thallium flux fluorescence; beyond 3SD, as % of vehicle-control signal. shares compounds with KCNQ2 enhance. activation over 3SD threshold, % at 10 µM;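 active = fluorescence ratio rise of at least 3 SD of vehicle wells above their mean, in both replicate wells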
Target sequence (P51787 whole entry, looked up): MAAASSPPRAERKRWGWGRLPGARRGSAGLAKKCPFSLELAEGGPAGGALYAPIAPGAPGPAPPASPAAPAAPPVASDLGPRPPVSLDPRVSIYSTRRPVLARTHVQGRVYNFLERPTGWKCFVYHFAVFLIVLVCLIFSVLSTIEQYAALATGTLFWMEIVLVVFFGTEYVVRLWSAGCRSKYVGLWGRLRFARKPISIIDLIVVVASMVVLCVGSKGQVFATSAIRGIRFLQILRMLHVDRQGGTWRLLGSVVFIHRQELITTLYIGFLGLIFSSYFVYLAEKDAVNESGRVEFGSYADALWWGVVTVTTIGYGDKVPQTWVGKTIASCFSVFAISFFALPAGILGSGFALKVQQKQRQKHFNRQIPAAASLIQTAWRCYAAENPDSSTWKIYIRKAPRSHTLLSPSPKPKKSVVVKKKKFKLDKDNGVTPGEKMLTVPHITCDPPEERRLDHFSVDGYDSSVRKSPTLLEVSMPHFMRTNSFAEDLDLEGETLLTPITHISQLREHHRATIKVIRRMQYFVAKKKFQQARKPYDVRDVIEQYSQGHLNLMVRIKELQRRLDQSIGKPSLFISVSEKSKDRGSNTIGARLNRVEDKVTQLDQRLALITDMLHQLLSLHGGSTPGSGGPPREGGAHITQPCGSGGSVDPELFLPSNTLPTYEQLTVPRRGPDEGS
KCNQ2 pot confirm = confirmation of rat KCNQ2 potassium channel potentiators; shares compounds with KCNQ2 enhance; CHO-KCNQ2 cells, FluxOR thallium flux fluorescence; potentiation, less the hit threshold, % at 10 µM; hit rate 68% among 1,200; AID 2287;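 active = fluorescence ratio rising 3 SD or more over the vehicle control mean in both replicates, plus primary screen hit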;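 also: peak minus minimum thallium fluorescence divided by baseline after K/Tl stimulus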
Kir21 spec = mouse Kir2.1 off-target activity of KCNQ2 potentiators | activity over 3SD threshold, % at 10 µM | shares compounds with KCNQ2 enhance | hit rate 2% among 1,200 | HEK293 Kir2.1, FluxOR thallium flux fluorescence;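 active = fluorescence ratio rise of at least 3 SD above the vehicle-control mean, seen in both replicates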
KCNQ2 W236L MoA = KCNQ2 potentiators acting on retigabine-insensitive rat KCNQ2 W236L mutant; hit rate 10% among 940; shares compounds with KCNQ2 enhance; current increase over 3SD of negative controls (%), hits give high values, % at 25 µM; CHO KCNQ2-W236L, automated patch clamp current; AID 2558;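 active = current increase at least 3 SD of the untreated controls above them in both duplicate recordings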
A number is an active result; i = inactive; nt = no result shown. Sampled rows, rich in hits. Any-hit rate of the full collection: about 1.6%.

SMILES | KCNQ2 enhance | KCNQ2 block | Kir21 conf inh | HEK293 Tl flux | others
c1ccc2c(NCC3CCCO3)nc(N3CCCCC3)nc2c1 (stereo not given) | i | i | nt | nt
Cn1c(=S)[nH]c2sc3c(c2c1=O)CCC(C(C)(C)C)C3 (stereo not given) | 18 | i | i | 467% | CHO-K1 ctr=i;KCNQ1 pot spec=i;KCNQ2 pot confirm=85;Kir21 spec=1.4;KCNQ2 W236L MoA=i
COC(=O)c1ccc(OCCN2CCCCCC2)cc1 | nt | i | nt | nt
Cc1ccc(C(=O)C2CCN(C(=S)NCCCOC(C)C)CC2)cc1 | nt | i | nt | nt
O=C(Nn1c(COc2ccccc2)nc2ccccc2c1=O)C(Cl)(Cl)Cl | i | i | nt | nt
COc1ccc(CCNC(=O)C2CC2)cc1OC | nt | i | nt | nt
Cc1ccc(C2C3=C(CC(C)(C)CC3=O)N=C3c4ccccc4C(=O)C32)cc1 (stereo not given) | nt | i | nt | nt
O=C(O)c1ccc(NC2=C(Cl)C(=O)c3ccccc3C2=O)cc1 | i | -10 | i | i
CCN(CC)C(=O)c1sc2nc(-c3cccs3)cc(-c3cccs3)c2c1N | nt | i | nt | nt
O=C/C=C/c1c(-c2ccccc2)cc2oc3ccccc3cc1-2 | nt | i | nt | nt
CC(C)CCn1c(O)c(N=NC(=O)c2ccco2)c2ccccc21 | nt | i | nt | nt
CC(C)Cn1c(SCC(=O)c2ccc(Cl)s2)nnc1-c1ccco1 | i | -6.8 | 50% | 138%
CC(C)C(c1nnnn1C1CCCC1)N(C)C1CCCCC1 (stereo not given) | i | i | nt | nt
O=c1[nH]cnc2c1sc1nc(-c3ccccc3)c3c(c12)CCCC3 | i | i | nt | nt
CC(C)(C)N(NC(=O)OCc1ccccc1)C(=O)c1ccccc1 | nt | i | nt | nt
C=CCn1c(=O)c(C(=O)Nc2cccnc2)c(O)c2ccccc21 | nt | i | nt | nt
COC(=O)c1cc(OC)c(OC)cc1NC(=O)c1cc(-c2ccccc2)nc2ccccc12 | nt | i | nt | nt
COc1ccc(S(=O)(=O)N2CCN(c3ccc(C)cc3C)CC2)cc1OC | nt | i | nt | nt
NC(=O)C1(C(N)=O)OC1c1ccccc1 (stereo not given) | nt | i | nt | nt
Cc1cc(N/N=C/c2ccccc2[N+](=O)[O-])nc(-n2nc(C)cc2C)n1 | 5.42 | i | i | i | CHO-K1 ctr=i;KCNQ1 pot spec=i;KCNQ2 pot confirm=i;Kir21 spec=i
Cc1nn(-c2ccc(Cl)cc2)c2sc(C(=O)c3c(N)n(C)c(=O)n(C)c3=O)cc12 | i | i | i | i
N#Cc1ccc(-c2nc3ccc(Br)cc3c(=O)n2O)cc1 | i | i | nt | nt
Cc1ccc(-n2cccc2C(=S)N=P(N(C)C)(N(C)C)N(C)C)cc1 | nt | i | i | i
Cc1oc(-c2ccccc2F)nc1CN1CCC(C(=O)NC2CCCCCCC2)CC1 | nt | i | nt | nt
Cc1ccc(CNc2nc3ccccc3n2C)cc1 | nt | i | 36% | i
SMILES | KCNQ2 enhance | KCNQ2 block | Kir21 conf inh | HEK293 Tl flux | others
Cc1cc(C)c(C)c(OCCCCN(C)Cc2ccccc2)c1 | nt | i | 26% | i
Oc1c(Cl)cc(Cl)cc1C=Nc1ccc(Br)cc1 | 7.1 | i | i | i | CHO-K1 ctr=i;KCNQ1 pot spec=31;KCNQ2 pot confirm=16;Kir21 spec=i;KCNQ2 W236L MoA=i
Cc1ccc(NC(=O)CNC(=O)Cc2cccc3ccccc23)c(O)c1 | nt | i | nt | nt
CCOC(=O)c1cnn(-c2ccccc2)c1-n1cccc1C(=O)C(=O)N(CC)CC | i | i | nt | nt
O=C(COC(=O)c1cccc(Cl)c1)NCCN1C(=O)CSC1=O | i | i | nt | nt
CSc1ccc(S(=O)(=O)NCCOc2ccccc2C)cc1 | nt | i | nt | nt
Cc1ccc(-c2cc(C(=O)NCCCn3ccnc3)c3ccccc3n2)s1 | nt | i | nt | nt
Oc1ccc(Br)cc1-c1n[nH]c(=S)n1Cc1ccccc1 | 11 | i | nt | nt | CHO-K1 ctr=i;KCNQ1 pot spec=28;KCNQ2 pot confirm=26;Kir21 spec=i
Oc1c(Cl)cc(Cl)cc1C=Nc1ccc2c(c1)OCCO2 | 8.5 | i | i | i | CHO-K1 ctr=92;KCNQ1 pot spec=i;KCNQ2 pot confirm=i;Kir21 spec=i;KCNQ2 W236L MoA=i
CC1(C)C(=O)OC(C(=O)c2ccccc2)C(C)(C)C1=O (stereo not given) | nt | i | nt | nt
COC(=O)c1cc(-c2ccc(Br)cc2)on1 | i | i | nt | nt
Cn1c(=S)ccc2ccccc21 | i | i | nt | nt
CC(NC(=O)c1ccncc1)C(C)(C)C (stereo not given) | 16.2 | i | i | i | CHO-K1 ctr=i;KCNQ1 pot spec=i;KCNQ2 pot confirm=i;Kir21 spec=i
CC(C)CN(Cc1c(O)ccc2ccccc12)CC(C)C | 6.5 | i | i | i | CHO-K1 ctr=i;KCNQ1 pot spec=i;KCNQ2 pot confirm=i;Kir21 spec=i
CCn1c(=O)c(C(=O)Nc2ccccc2S(N)(=O)=O)c(O)c2ccccc21 | 8.03 | i | i | i | CHO-K1 ctr=52.8;KCNQ1 pot spec=i;KCNQ2 pot confirm=10.9;Kir21 spec=i;KCNQ2 W236L MoA=i
COc1ccc(N(C(=O)CNC(=O)c2ccco2)C(C(=O)NCC2CCCO2)c2ccccc2)cc1 (stereo not given) | nt | i | nt | nt
CCCn1c(=S)[nH]c2sc3c(c2c1=O)CCCC3 | 10 | i | i | 342% | CHO-K1 ctr=i;KCNQ1 pot spec=40;KCNQ2 pot confirm=27;Kir21 spec=i;KCNQ2 W236L MoA=i
O=[N+]([O-])c1ccc(NCCNS(=O)(=O)c2ccccc2)c(C(F)(F)F)c1 | nt | i | i | i
COc1cc(OC)cc(C(=O)NNC(=O)CCC(=O)c2cccs2)c1 | i | i | nt | nt
Cc1cccc(CSc2nnc([C@@H]3CCCN3C(=O)OC(C)(C)C)o2)c1 | nt | i | 56% | i
COc1ccc(C2(O)CN(c3ccccc3)C3=[N+]2CCS3)cc1OC (stereo not given) | nt | i | nt | nt
N#CC(c1ccc(Cl)cc1)c1ccc2c(C(F)(F)F)cc(C(F)(F)F)nc2n1 (stereo not given) | 18 | i | i | i | CHO-K1 ctr=i;KCNQ1 pot spec=47;KCNQ2 pot confirm=21;Kir21 spec=i;KCNQ2 W236L MoA=i
OCc1ccccc1OCCOc1ccc(Cl)c2cccnc12 | nt | i | nt | nt
CCOC(=O)Cc1csc(NS(=O)(=O)c2ccc([N+](=O)[O-])cc2)n1 | i | i | nt | nt
Cc1cc(C)c2nc(C)cc(N/N=C/c3ccc(O)cc3)c2c1 | i | -8.1 | i | i
SMILES | KCNQ2 enhance | KCNQ2 block | Kir21 conf inh | HEK293 Tl flux | others
CCOc1ccc(NS(=O)(=O)c2ccc(C)c(C(=O)NCCCn3ccnc3)c2)cc1 | nt | i | nt | nt
CCCCOc1ccc(Cc2c(Cl)nc(SC)nc2N2CCOCC2)cc1 | nt | i | nt | nt
CC12CCC(=O)N1C(C(=O)N1CCN(c3ccc(C(F)(F)F)cc3[N+](=O)[O-])CC1)CS2 (stereo not given) | i | i | nt | nt
CN(c1ccc(Cl)cc1)c1cc(=O)n(C)c2ccccc12 | nt | i | i | i
CCC1=NN(C(=O)c2ccc(Cl)cc2)C(O)(c2ccccc2)C1 (stereo not given) | i | i | nt | nt
CN(C)c1ccc(C(=O)Nc2nc3c(s2)CCCC3)cc1 | nt | i | nt | nt
Nc1nc2c(s1)CCCCCCCCCC2 | 6 | i | 64% | 70% | CHO-K1 ctr=i;KCNQ1 pot spec=89;KCNQ2 pot confirm=i;Kir21 spec=i;KCNQ2 W236L MoA=i
Cc1cc(N2CCCC2)ccc1NC(=O)COc1cccc(C(F)(F)F)c1 | 6.4 | i | i | i | CHO-K1 ctr=i;KCNQ1 pot spec=i;KCNQ2 pot confirm=6.0;Kir21 spec=i;KCNQ2 W236L MoA=i

High-throughput results (PubChem)
